# Results reported in the supplement of paper PMC10849652.
# Targets with a hit are over-represented here; the source holds about 7,900 in all. About 0.6% of all pairs of compound and target were hits. Unmarked numbers belong to inactive results.
# Key:
# Test in all cases: log2 fold change, soluble protein after heating vs DMSO (PISA); higher = thermal stabilisation; K562 cells, 10 uM, 30 min; active = over 0.2 and 3.5 SD of the protein, either way, in both replicates (recomputed)
# [1] = compound: CC1=C(C=C(C=C1)NC(=O)C2=CC(=CC=C2)C(C)(C)C#N)NC3=CC4=C(C=C3)N=CN(C4=O)C
# Method in brief: (§1)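 Values are thermal stability changes relative to control samples and are taken from duplicates. They are stated as log2 fold changes. Before quantification by TMTpro 16plex LC-MS/MS with equalised channel sums, K562 cells at 2×10^6 cells/mL were treated with 10 μM compound for 30 min, heated in aliquots for 3 min across 48°C-58°C, pooled, extracted in PBS with 0.5% NP-40 at 4°C, and centrifuged at 21,000xg for 90 min to give the soluble supernatant.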
# [2] = compound: CC1=C(C=C(C=C1)NC(=O)C2=CC(=CC=C2)N(C)C)NC(=O)C3=CC=C(C=C3)O
# Method in brief: as §1
# [3] = compound: CC1=CC=C(C=C1)SC2=C3C=C(SC3=CN=C2)C(=O)N
# Method in brief: as §1
# [4] = compound: CC1=NC(=CC=C1)C2=C(N=C(N2)C(C)(C)C)C3=CC4=NC=CN=C4C=C3
# Method in brief: as §1
# [5] = compound: CCCCN(Cc1ccc(C(=O)NO)cc1)C(=O)Nc1ccccc1 [Nexturastat A]
# Method in brief: as §1
# [6] = compound: CCCS(=O)(=O)Nc1ccc(F)c(C(=O)c2c[nH]c3ncc(-c4ccc(Cl)cc4)cc23)c1F [vemurafenib]
# Method in brief: as §1
# [7] = compound: CCCS(=O)(=O)Nc1ccc(F)c(C(=O)c2c[nH]c3ncc(Cl)cc23)c1F
# Method in brief: as §1
# [8] = compound: CCCc1cc(C)[nH]c(=O)c1CNC(=O)c1cc(-c2ccnc(N3CCN(C)CC3)c2)cc2c1cnn2C(C)C
# Method in brief: as §1
# [9] = compound: CCN(CC)Cc1ccc2cc(COC(=O)Nc3ccc(C(=O)NO)cc3)ccc2c1 [givinostat]
# Method in brief: as §1
# [10] = compound: CCN(CCCOc1ccc2c(Nc3cc(CC(=O)Nc4cccc(F)c4)[nH]n3)ncnc2c1)CCOP(=O)(O)O [barasertib]
# Method in brief: as §1
# [11] = compound: CC[C@@H]1C(=O)N(C)c2cnc(Nc3ccc(C(=O)NC4CCN(C)CC4)cc3OC)nc2N1C1CCCC1
# Method in brief: as §1
# [12] = compound: CC[C@@H]1C(=O)N(C)c2cnc(Nc3ccc(C(=O)N[C@H]4CC[C@H](N5CCN(CC6CC6)CC5)CC4)cc3OC)nc2N1C(C)C [volasertib]
# Method in brief: as §1
# [13] = compound: CC[C@H](C)N1C=C(C2=C(C=C(C=C21)C3=CN=C(C=C3)N4CCNCC4)C(=O)NCC5=C(C=C(NC5=O)C)C)C
# Method in brief: as §1
# [14] = compound: CC[C@H](C)[C@@H](C(=O)N[C@@H]([C@@H](C)O)C(=O)N[C@@H](CC(C)C)C(=O)[C@]1(CO1)C)NC(=O)[C@H]([C@@H](C)CC)N(C)C(=O)C [epoxomicin]
# Method in brief: as §1
# [15] = compound: CCn1c(C(=O)N(C2CC2)C2CC2)cc2c3c(ncn3C)c(Nc3cc(C)n(C)n3)nc21
# Method in brief: as §1
# [16] = compound: CCn1cc(-c2ccnc3[nH]c(-c4cccc(CN(C)C)c4)cc23)c(-c2ccc(NC(=O)N(C)C)cc2)n1
# Method in brief: as §1
# [17] = compound: CN(C)CC(=O)Nc1ccc2[nH]c(=O)c3ccccc3c2c1
# Method in brief: as §1
# [18] = compound: CN(CCOC1=CC=C(C=C1)C[C@H]2C(=O)NC(=O)S2)C3=CC=CC=N3 (racemic) [rosiglitazone]
# Method in brief: as §1
# [19] = compound: CN1C2=C(C3=C1C(=O)N(N=C3)CC4=CC(=CC=C4)N)SC(=C2)S(=O)C
# Method in brief: as §1
# [20] = compound: CN1CCC(CNc2ccc3ncc(-c4cccc(OC(F)(F)F)c4)n3n2)CC1
# Method in brief: as §1
# Chain of UniProt O60911 (O60911 whole entry, looked up): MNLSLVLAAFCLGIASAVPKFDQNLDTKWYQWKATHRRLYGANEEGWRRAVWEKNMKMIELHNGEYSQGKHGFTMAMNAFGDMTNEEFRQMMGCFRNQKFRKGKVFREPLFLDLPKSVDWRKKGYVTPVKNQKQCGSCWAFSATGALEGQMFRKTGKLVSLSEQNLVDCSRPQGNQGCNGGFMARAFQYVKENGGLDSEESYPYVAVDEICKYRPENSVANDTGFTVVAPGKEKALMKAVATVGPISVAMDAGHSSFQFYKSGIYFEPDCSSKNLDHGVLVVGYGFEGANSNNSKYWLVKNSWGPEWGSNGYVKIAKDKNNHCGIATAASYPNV
# Chain of UniProt Q15392 (Q15392 whole entry, looked up): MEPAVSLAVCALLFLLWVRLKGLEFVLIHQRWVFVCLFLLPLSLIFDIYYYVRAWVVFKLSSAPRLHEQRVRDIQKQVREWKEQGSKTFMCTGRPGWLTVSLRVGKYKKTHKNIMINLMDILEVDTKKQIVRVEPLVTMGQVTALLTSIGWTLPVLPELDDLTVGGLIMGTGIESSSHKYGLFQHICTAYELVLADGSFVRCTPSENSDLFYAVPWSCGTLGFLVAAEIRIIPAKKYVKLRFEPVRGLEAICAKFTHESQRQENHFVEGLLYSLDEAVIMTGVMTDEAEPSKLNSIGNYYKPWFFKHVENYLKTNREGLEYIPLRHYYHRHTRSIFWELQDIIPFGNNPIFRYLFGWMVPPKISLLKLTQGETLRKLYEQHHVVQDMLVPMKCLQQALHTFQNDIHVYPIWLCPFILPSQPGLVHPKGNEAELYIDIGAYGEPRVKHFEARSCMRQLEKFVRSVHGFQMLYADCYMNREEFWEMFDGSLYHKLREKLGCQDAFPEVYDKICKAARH
# Chain of UniProt P25685 (P25685 whole entry, looked up): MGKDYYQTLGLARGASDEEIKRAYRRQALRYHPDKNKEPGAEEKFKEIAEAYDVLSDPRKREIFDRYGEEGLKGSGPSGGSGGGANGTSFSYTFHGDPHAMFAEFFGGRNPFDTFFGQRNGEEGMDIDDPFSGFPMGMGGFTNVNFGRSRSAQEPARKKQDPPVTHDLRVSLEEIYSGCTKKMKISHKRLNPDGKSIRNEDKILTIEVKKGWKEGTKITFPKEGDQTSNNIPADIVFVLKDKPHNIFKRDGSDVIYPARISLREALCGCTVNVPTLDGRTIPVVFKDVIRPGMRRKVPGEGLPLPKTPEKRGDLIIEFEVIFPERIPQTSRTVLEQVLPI
# Chain of UniProt Q13409 (Q13409 whole entry, looked up): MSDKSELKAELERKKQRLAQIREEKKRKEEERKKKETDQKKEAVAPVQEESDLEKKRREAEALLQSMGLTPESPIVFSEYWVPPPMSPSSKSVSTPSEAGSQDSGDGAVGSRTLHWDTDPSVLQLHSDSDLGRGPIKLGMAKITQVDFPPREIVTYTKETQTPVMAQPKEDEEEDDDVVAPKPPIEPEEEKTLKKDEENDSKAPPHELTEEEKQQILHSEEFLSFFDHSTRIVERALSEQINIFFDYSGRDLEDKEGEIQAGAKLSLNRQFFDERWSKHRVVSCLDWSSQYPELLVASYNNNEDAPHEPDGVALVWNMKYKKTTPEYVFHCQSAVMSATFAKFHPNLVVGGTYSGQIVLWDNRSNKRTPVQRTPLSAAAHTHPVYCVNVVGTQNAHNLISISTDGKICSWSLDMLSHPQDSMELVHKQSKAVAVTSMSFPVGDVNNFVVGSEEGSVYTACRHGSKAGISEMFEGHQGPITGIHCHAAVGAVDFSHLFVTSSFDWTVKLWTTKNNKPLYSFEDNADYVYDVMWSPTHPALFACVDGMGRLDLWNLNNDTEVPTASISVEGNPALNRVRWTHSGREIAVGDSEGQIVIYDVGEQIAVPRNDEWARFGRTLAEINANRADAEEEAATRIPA
# Chain of UniProt Q9NV06 (Q9NV06 whole entry, looked up): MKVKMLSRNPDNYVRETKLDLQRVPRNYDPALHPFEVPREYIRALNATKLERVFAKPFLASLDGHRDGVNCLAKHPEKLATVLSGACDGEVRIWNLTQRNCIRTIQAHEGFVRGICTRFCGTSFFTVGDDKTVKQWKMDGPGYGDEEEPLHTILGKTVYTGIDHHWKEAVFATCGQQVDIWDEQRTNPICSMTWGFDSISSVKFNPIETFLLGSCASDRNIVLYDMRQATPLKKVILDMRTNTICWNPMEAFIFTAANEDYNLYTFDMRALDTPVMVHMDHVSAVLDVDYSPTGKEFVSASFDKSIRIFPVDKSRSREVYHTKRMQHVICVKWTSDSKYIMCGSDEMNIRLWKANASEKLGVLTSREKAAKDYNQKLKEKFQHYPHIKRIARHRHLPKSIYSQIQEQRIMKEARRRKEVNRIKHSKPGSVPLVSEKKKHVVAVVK
# Chain of UniProt Q16643 (Q16643 whole entry, looked up): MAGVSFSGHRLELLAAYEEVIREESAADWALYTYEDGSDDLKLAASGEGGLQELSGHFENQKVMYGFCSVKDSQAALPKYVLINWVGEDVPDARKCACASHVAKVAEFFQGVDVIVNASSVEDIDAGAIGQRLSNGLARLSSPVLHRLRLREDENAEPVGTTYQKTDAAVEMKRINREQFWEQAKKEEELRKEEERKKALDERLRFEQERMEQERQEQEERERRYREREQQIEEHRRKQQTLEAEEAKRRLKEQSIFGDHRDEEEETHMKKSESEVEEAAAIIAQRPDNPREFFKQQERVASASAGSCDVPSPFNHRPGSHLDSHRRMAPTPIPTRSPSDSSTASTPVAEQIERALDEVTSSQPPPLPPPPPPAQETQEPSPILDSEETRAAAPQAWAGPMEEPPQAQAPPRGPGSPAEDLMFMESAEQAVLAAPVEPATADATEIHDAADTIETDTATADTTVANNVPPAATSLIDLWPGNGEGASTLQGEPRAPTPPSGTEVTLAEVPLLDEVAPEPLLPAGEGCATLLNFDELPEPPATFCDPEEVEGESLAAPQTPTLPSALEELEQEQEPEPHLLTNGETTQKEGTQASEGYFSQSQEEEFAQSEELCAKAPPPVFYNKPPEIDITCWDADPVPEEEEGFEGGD
# Chain of UniProt Q8NBA8 (Q8NBA8 whole entry, looked up): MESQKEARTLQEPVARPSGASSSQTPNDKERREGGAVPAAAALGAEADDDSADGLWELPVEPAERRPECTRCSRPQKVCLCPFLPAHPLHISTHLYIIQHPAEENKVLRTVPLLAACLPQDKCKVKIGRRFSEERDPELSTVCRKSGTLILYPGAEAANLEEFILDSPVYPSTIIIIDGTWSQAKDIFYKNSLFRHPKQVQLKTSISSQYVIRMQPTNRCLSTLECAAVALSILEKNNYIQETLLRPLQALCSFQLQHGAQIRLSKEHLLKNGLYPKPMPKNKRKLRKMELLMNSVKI
# Chain of UniProt Q0VG06 (Q0VG06 whole entry, looked up): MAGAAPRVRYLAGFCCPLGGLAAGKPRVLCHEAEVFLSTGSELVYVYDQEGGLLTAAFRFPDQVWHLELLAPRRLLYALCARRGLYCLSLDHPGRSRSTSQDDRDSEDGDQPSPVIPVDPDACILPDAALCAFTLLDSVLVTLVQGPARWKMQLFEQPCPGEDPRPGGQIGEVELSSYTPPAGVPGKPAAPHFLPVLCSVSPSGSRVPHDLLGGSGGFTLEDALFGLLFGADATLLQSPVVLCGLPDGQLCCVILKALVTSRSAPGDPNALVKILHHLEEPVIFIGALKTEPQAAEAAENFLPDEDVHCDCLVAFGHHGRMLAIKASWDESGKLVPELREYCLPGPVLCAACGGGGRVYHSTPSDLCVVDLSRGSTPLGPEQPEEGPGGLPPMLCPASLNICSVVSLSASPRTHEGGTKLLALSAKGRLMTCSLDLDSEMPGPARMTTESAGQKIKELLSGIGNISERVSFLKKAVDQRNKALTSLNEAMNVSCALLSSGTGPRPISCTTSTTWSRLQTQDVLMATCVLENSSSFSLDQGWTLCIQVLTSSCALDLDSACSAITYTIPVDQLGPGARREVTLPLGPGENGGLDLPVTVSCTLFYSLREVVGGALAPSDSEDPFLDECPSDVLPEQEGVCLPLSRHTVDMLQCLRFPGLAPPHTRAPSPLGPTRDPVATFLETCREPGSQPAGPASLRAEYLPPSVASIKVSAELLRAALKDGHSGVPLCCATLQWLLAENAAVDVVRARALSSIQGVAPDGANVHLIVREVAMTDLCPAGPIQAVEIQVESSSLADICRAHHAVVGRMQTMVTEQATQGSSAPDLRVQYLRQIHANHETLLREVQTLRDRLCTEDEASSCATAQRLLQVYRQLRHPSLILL
# Chain of UniProt O75071 (O75071 whole entry, looked up): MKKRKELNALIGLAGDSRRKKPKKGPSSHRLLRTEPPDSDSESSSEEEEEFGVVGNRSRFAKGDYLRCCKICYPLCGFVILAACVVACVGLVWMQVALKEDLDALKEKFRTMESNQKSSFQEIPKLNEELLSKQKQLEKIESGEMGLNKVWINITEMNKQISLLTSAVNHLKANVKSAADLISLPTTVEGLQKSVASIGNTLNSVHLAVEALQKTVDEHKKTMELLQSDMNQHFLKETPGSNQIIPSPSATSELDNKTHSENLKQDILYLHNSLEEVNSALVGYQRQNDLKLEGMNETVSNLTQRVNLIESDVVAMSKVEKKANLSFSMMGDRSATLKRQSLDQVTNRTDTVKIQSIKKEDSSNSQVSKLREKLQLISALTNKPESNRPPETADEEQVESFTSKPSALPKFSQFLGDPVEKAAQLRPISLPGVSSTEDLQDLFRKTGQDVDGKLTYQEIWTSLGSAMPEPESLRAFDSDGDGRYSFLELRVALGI
# Chain of UniProt P50402 (P50402 whole entry, looked up): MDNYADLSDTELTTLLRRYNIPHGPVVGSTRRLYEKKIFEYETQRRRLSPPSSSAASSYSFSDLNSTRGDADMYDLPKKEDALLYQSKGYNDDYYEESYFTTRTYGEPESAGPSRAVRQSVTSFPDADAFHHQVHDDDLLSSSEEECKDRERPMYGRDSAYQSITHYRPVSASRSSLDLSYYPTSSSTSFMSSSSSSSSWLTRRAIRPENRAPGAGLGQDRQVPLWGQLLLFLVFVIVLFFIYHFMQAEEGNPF
Target,log2 fold change [1],log2 fold change [2],log2 fold change [3],log2 fold change [4],log2 fold change [5],log2 fold change [6],log2 fold change [7],log2 fold change [8],log2 fold change [9],log2 fold change [10],log2 fold change [11],log2 fold change [12],log2 fold change [13],log2 fold change [14],log2 fold change [15],log2 fold change [16],log2 fold change [17],log2 fold change [18],log2 fold change [19],log2 fold change [20]
DHCR24 (UniProt Q15392),0.248,0.01,-0.003,-0.043,0.004,-0.114,-0.012,0.434,1.21 (active),0.088,0.769,1.21 (active),0.104,-0.056,-0.1,0.06,0.236,0,-0.094,0.525
EFCAB14 (UniProt O75071),-0.034,0.061,0.022,-0.011,-0.032,-0.049,0.012,0.023,0.054,-0.01,-0.033,-0.089,-0.078,0.068,0.045,0.06,-0.018,-0.009,0.028,-0.178
FAAP100 (UniProt Q0VG06),-0.004,-0.001,-0.039,0.066,-0.327 (active),0,-0.033,0.167,0.024,0.051,-0.01,0.149,-0.02,0.139,-0.05,-0.093,0.061,0.006,-0.02,0.124
DYNC1I2 isoform 5 (UniProt Q13409),-0.008,-0.03,-0.006,0.028,0.043,-0.009,0.005,-0.007,-0.005,-0.013,0.004,0.005,0.004,0.026,0.011,-0.003,0.002,-0.024,-0.041,-0.035
DNAJB1 (UniProt P25685),0.015,-0.045,-0.003,0.086,-0.03,0.009,0.028,-0.051,0.024,0.024,0.011,-0.222 (active),0.064,-0.041,-0.022,-0.026,-0.01,0.02,-0.064,-0.042
CTSV (UniProt O60911),0,0.019,0,-0.017,-0.043,-0.021,-0.006,-0.062,0.194,0.032,-0.719 (active),-0.993 (active),-0.054,-0.007,0.033,0.084,0.012,-0.013,-0.081,-1.29 (active)
CTSC (UniProt P53634),-0.113,0.001,0.059,-0.003,-0.009,0.035,0.01,0.03,0.017,0.023,-0.419 (active),-0.946 (active),-0.034,0.023,0.015,-0.032,0.146,-0.047,-0.015,-0.433 (active)
E2F4 (UniProt Q16254),0.031,0.011,0.087,0.079,0.034,-0.001,0.02,0.021,0.05,0.054,-0.057,-0.139,0.036,-0.008,-0.017,-0.025,-0.024,0.056,0.009,-0.245 (active)
ETNK1 (UniProt Q9HBU6),0.241,-0.054,0.022,0.02,-0.177,0.006,0.172,-0.076,0.042,0.005,0.021,-0.24,0.021,0.157,-0.03,0.059,0.121,0,-0.14,0.041
DCAF13 (UniProt Q9NV06),-0.038,0.007,-0.123,-0.067,0.205,-0.117,-0.062,0.089,0.017,-0.084,0.134,0.26,0.03,-0.24,0.038,0.132,-0.166,-0.112,0.195,0.136
EXOC2 (UniProt Q96KP1),-0.03,-0.017,0.051,0.027,0.058,0.041,0.062,0.037,0.177,0.056,-0.13,-0.463,-0.041,0,-0.089,0.044,0.058,0.01,0.123,-0.386 (active)
DBN1 isoform 3 (UniProt Q16643),-0.079,0.045,0.016,-0.002,0.104,0.075,0.032,-0.062,-0.026,-0.038,0.026,-0.189,0.089,-0.014,0.017,0.087,-0.047,-0.021,0.05,-0.011
DCAF6 isoform 3 (UniProt Q58WW2),0.016,-0.035,-0.034,-0.037,-0.041,-0.032,-0.047,0.011,-0.058,0.008,0.077,0.05,-0.064,0.025,0.013,-0.03,-0.035,0.006,0.006,0.004
DTWD2 (UniProt Q8NBA8),0.019,-0.025,0.197,-0.048,0.009,-0.079,0.043,-0.006,-0.139,0.056,-0.047,-0.048,0.057,-0.015,0.057,-0.018,-0.106,0.005,-0.066,0.035
EMD (UniProt P50402),-0.056,0.011,-0.076,-0.04,0.059,-0.015,0.021,-0.092,0.002,0.002,-0.127,-0.273 (active),0,-0.065,-0.004,0,-0.018,-0.054,0.003,-0.078
DIP2A (UniProt Q14689),0.032,-0.013,-0.007,0.07,-0.119,0.05,-0.009,0.336,-0.05,0.118,-0.065,0.026,-0.037,-0.017,0.037,-0.063,-0.041,-0.034,-0.045,0.057
